Vaccinia Venus = inhibitors of vaccinia virus (Venus reporter) | 330,000 tested, 0.46% active | Vaccinia virus Venus reporter expression, fluorescence | Potency, µM (top dose mostly 36.5 µM), for inactives: at the highest dose activity change, negative = inhibition, actives largely listed as inhibitors; calls by dose curve; tested in A549 cells; also: nearly all actives have a fitted effect of over 30% in size
VACV mCherry inh = vaccinia inhibition (mCherry reporter) | Vaccinia virus mCherry reporter infection, fluorescence | Potency, µM (doses to about 36.5 µM), inactives show top-dose activity change, negative = inhibition, usual class: inhibitors | 310,000 tested, 0.63% active | AID 720579; calls by dose curve; tested in A549 cells; also: nearly all actives have a fitted effect of over 35% in size
AmpC detergent = blocks E. coli AmpC beta-lactamase in detergent assay | AmpC hydrolysis of nitrocefin, absorbance 480 nm, 0.01% Triton | Potency, µM (top dose mostly 114 µM), without a hit: at the highest dose activity change, negative = inhibition, hits mostly inhibitors | 370,000 tested, 0.041% active | AID 485294;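 also: 0% = no-compound wells and -100% = no-enzyme wells; nearly all actives have a fitted effect of over 25% in size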
Target sequence (P00811 whole entry, looked up): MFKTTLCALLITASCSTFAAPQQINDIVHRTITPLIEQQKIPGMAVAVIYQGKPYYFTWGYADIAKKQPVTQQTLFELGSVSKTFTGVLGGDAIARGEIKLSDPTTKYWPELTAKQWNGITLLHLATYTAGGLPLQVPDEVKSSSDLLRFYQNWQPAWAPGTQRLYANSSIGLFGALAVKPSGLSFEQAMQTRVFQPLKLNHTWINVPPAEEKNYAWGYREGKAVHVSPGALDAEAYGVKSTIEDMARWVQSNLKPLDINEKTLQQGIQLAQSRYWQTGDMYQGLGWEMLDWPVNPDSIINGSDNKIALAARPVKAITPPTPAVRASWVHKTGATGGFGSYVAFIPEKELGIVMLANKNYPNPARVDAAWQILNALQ
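20 mM phosphate pH 7.0 + 0.01% (detergent screen) or 0.0001% Triton X-100; 5.3 nM AmpC reagent; cpd preinc 15 min RT; nitrocefin (800 uM stock) to start; A480 q20 s × 4 min; Activity was normalised to no-enzyme and no-compound control wells.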
AmpC no deterg = inhibitors of E. coli AmpC beta-lactamase without detergent; P00811; AmpC nitrocefin hydrolysis, absorbance 480 nm, 0.0001% Triton; Potency, µM (highest dose often 57.1 µM), inactives show top-dose activity change, negative = inhibition, most hits filed as inhibitors; 330,000 tested, 0.52% active; AID 485341;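 also: plate controls were no compound for no effect and no enzyme for full effect; nearly all actives have a fitted effect of over 20% in size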
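AmpC (5.3 nM in the dispensed reagent) in 20 mM phosphate pH 7.0 with 0.01% (detergent screen) or 0.0001% Triton X-100 was preincubated with compounds for 15 min at room temperature. Nitrocefin was then added from an 800 uM solution, and hydrolysis was followed at 480 nm.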
The depositor's hits bear a star; ? = inconclusive; / = no result shown. Rows were chosen to be rich in hits. Some 1.1% of all compounds tested hit in one or more screens of this group. Unless noted, calls follow the shape of the dose curve; as a rule, active = well fitted curve in the direction sought with a large enough effect; inconclusive = small, poorly fitted or top-dose-only effect, or another doubt; inactive = no such curve, though single readings can be large; an effect the other way counts as inactive or inconclusive. Unless noted, % is scaled to controls: 0 for no effect and ±100 for the full control effect; potency is read from the fitted curve at half-maximal effect.

SMILES | Vaccinia Venus | VACV mCherry inh | AmpC detergent | AmpC no deterg
COc1ccc(-c2nnc(NC(=O)c3ccc(F)cc3)o2)cc1 | ? | ? | ? | 22µM*
COCC(=O)Nc1cc(C(=O)N2CCN(c3ccccc3)C(=O)C2)cc2nc(-c3ccccc3)n(C)c12 | -5% | -13% | / | /
Brc1cc(Br)c[n+](CCc2ccccc2)c1 | -9% | 0% | / | /
COc1cc(OC)cc(-c2nnc(NC(=O)CCS(=O)(=O)c3ccccc3)o2)c1 | ? | 6.3µM* | -12% | -34%
CO[C@H]1[C@H](NC(=O)c2ccsc2)c2ccccc2C12CCN(Cc1cccc3ncccc13)CC2 | -4% | -13% | / | /
COc1cc(-c2cc(C)c3cccc(OC)c3n2)cc2c1OCCN(C(=O)CCn1nc(C)cc1C)C2 | -10% | -20% | / | /
N#CC1=C(N)OC2=C(CC/C2=C\c2ccccc2Cl)C1c1ccccc1Cl (stereo unspecified) | ? | ? | -3% | -57%
COc1cc(OC)cc(-c2nnc(NC(=O)CCS(=O)(=O)c3ccc(F)cc3)o2)c1 | 7.9µM* | 5.6µM* | 10% | -6%
Cc1ccc2c(CC(=O)N3CCOc4ccc(CN5C[C@@H](C)O[C@@H](C)C5)cc4C3)cc(=O)oc2c1 | -11% | -6% | / | /
COc1cc(-c2nnc(NC(=O)CCS(=O)(=O)c3ccccc3)o2)cc(OC)c1OC | 5.6µM* | 3.5µM* | 5% | -13%
O=C(CCS(=O)(=O)c1ccc(F)cc1)Nc1nnc(-c2cccs2)o1 | 13µM* | ? | 0% | -7%
CC1CN(Cc2cccn2-c2ncccn2)Cc2cc(Cl)ccc2O1 (stereo unspecified) | -1% | -6% | / | /
COc1cc(-c2nnc(NC(=O)CCS(=O)(=O)c3ccc(F)cc3)o2)cc(OC)c1OC | ? | ? | ? | -7%
Cc1cc(C)cc(NC(=O)C2CC23CCN(Cc2ccc4ncccc4c2)CC3)c1 (stereo unspecified) | 0% | -3% | / | /
O=C(Nc1ccc(N2CCCC2)c(Cl)c1)c1cccnc1 | -7% | / | ? | 84%
CC(C)Cc1nc2cc(NS(=O)(=O)N(C)C)cc(C(=O)N3CC4(C)CC3CC(C)(C)C4)c2n1C (stereo unspecified) | 15% | -2% | / | /
Cc1cc(Cl)c(S(=O)(=O)Nc2ccc3c(c2)OCCO3)cc1OCC(=O)NC1CCCCC1 | / | / | ? | -41%
COc1cc(=O)n2c(c1C(=O)N(C)Cc1nccs1)CCN(Cc1c(F)ccc(F)c1F)CC2 | -2% | -8% | / | /
CCCc1nc2cccnc2n1C1CCN(C(=O)Cn2nccc2C)CC1 | -9% | -10% | / | /
CCN(Cc1ccncc1)Cc1ccc2c(c1)CN(C(=O)c1ccc(OC)cc1)CCO2 | 2% | -11% | / | /
COc1ccc(-c2nnc(NC(=O)c3ccc4c(c3)OCCO4)o2)cc1 | / | / | 0% | -28%
O=C(Nc1ccc(N2CCCCC2)c(Cl)c1)c1cccnc1 | 2% | 13µM* | ? | 1%
COc1cc(/C=C(/C#N)c2nc3ccccc3c(=O)[nH]2)ccc1O | 16% | 0% | 7% | 28µM*
Cc1cc(Cl)c(S(=O)(=O)Nc2ccon2)cc1OCC(=O)NC1CCCCC1 | 0% | -12% | -1% | 0.22µM*
CN(C)c1ccc(/C=C2\C=Nc3ccccc32)cc1 | 18% | -27% | / | /
SMILES | Vaccinia Venus | VACV mCherry inh | AmpC detergent | AmpC no deterg
O=[N+]([O-])c1cccc(N/N=C/c2cccc(O)c2O)c1 | ? | ? | -11% | 16µM*
Cc1cccnc1-c1cccc2c1OC(CNC(=O)C1CCCc3c1[nH]c1ccccc31)C2 (stereo unspecified) | -21% | -6% | / | /
O=C(CSCC(=O)N1CCOCC1)Nc1nc(-c2ccc3c(c2)OCO3)cs1 | 8.9µM* | ? | ? | 17%
O=[N+]([O-])c1ccc(N/N=C/c2ccc(O)c(O)c2O)c(S(=O)(=O)N2CCOCC2)c1 | 6% | 0% | -11% | -58%
O=C(CS(=O)(=O)c1ccc(F)cc1)Nc1nnc(-c2cccs2)o1 | -1% | -1% | ? | ?
O=C(NCCc1ccccc1)c1ccc2c(c1)N(Cc1ccccc1)C(=O)CS2=O (stereo unspecified) | -11% | -3% | ? | 5µM*
O=[N+]([O-])c1ccc(N/N=C/c2cccc(O)c2O)c(S(=O)(=O)N2CCOCC2)c1 | / | / | -1% | 11µM*
N#CC1=C(N)OC2=C(CC/C2=C\c2ccccc2)C1c1ccccc1 (stereo unspecified) | 8% | -11% | 5% | 11µM*

Bioassay records as filed in PubChem BioAssay.
